Drawing on PubChem BioAssay (NCI), this text covers growth for 29 compounds.

Molecules are shown by their SMILES. The panel holds about 83,000 compounds, 20% with a hit somewhere; the sample as a whole holds those more often.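 Results are percent growth after 48 hours of single-concentration exposure. 100 means growth as in untreated cells, lower positive values show inhibition; negative values down to -100 show cell death.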 Values without a mark were called inactive. The source made the active and inactive calls. The calls were made as follows: active = growth percent below 10; inactive = the rest.

Common to all, as to assay: NCI-60 one-dose screen, 48 h (100 = growth as untreated, 0 = no growth, -100 = all killed)
For assay [1], the system named is T-47D breast. Conditions: 10 µM unless noted.
The subject of assay [2] is BT-549 breast. Conditions: 10 µM unless noted.
For assay [3], the system named is MDA-MB-435 melanoma. Conditions: 10 µM unless noted.
For assay [4], the system named is SW-620 colon. Conditions: 10 µM unless noted.
The test system of assay [5] is MCF7 breast. Conditions: 10 µM unless noted.
Assay [6] relates to HCT-116 colon. Conditions: 10 µM unless noted.
The subject of assay [7] is HCC-2998 colon. Conditions: 10 µM.
For assay [8], the system named is KM12 colon. Conditions: 10 µM unless noted.

Consider `Cc1csc(-c2nnc(Nc3ccc(Oc4ncccc4-c4ccnc(N)n4)cc3)c3ccccc23)c1`, for which the growth in assay [1] is 30.5%; in assay [2], 60.4%; in assay [3], 31.9%; in assay [4], 20.3%; in assay [5], 12%; in assay [6], 22.1%. The values for the growth in assay [7] and in assay [8] were 36.1% and 19.2%, respectively.

For `COc1cnc2c(c1)C(=O)c1c-2n(CCCNC2=NCCS2)c(=O)c2cc(Cl)ccc12`, the growth in assay [1] was 32.9%; in assay [2] it was 41.6%; in assay [3], 7.73% (active); in assay [4], -79.3% (active); in assay [5] it was -74.9% (active); in assay [6] it was -87.8% (active). Further, the growth is -35.6% (active) in assay [7] and -63.2% (active) in assay [8].

On to `COc1cc2ncnc3c2cc1OCCCCCN(C)Cc1ccc(Br)cc1N3`, for which the growth in assay [1] was 4.78% (active); in assay [2], 60.6%; in assay [3], 72.3%; in assay [4] it was 47.7%; in assay [5], 56.9%; in assay [6], 33.2%. The growth was 68% in assay [7] and 58.9% in assay [8].

As to `O=C(CNc1nnc(-c2ccc(Cl)cc2)o1)Nc1ccc(-c2nc3ccccc3s2)cc1`, the growth in assay [1] was 79.9%; in assay [2], 87%; in assay [3], 97.1%; in assay [4], 110%; in assay [5], 34.5%; in assay [6], 89.8%. The growth in assay [7] was 93.5%; in assay [8], 97%.

For `Cc1cc2c(F)c(Oc3ncnn4cc(OC[C@@H](C)OC(=O)[C@H](C)N)c(C)c34)ccc2[nH]1`, the growth in assay [1] is 70.5%; in assay [2] it was 80.8%; in assay [3] it was 28.6%; in assay [4], 20.3%; in assay [5] it was 39.6%; in assay [6] it was 19.3%. Further, the growth was 37.5% in assay [7] and 35.1% in assay [8].

With `O=C(Cn1cncn1)Nc1ccc(-c2nc3ccccc3s2)cc1`, the growth in assay [1] was 64.9%; in assay [2] it was 91.5%; in assay [3], 105%; in assay [4], 106%; in assay [5], 36.1%; in assay [6], 95.4%. Besides, the growth in assay [7] is 93.9%; in assay [8], 98.2%.

As to `C=C1CC[C@@H]2[C@](C)(COC(C)=O)[C@H](OC(C)=O)CC[C@@]2(C)[C@@H]1C/C=C1/C(=O)OC[C@H]1OC(C)=O`, the growth was 42.8% in assay [1]; 27.4% in assay [2]; 33.1% in assay [3]; -21.9% (active) in assay [4]; 22.9% in assay [5]; -37.3% (active) in assay [6]. Also, the growth in assay [7] is 67.3%; in assay [8] it was 52.8%.

With `C/C(=C(/c1ccc(Cl)cc1)c1ccc(OCCN2CCCCC2)cc1)c1ccccc1`, the growth in assay [1] was 46.7%; in assay [2], 81.3%; in assay [3], 90.9%; in assay [4] it was 60.1%; in assay [5] it was 43.6%; in assay [6], 54.2%. The growth in assay [7] was 98%; in assay [8] it was 29.9%.

Regarding `CC[C@@H]1C(=O)N(C)c2cnc(Nc3ccc(C(=O)NC4CCN(C)CC4)cc3OC)nc2N1C1CCCC1`, the growth in assay [1] was -7.47% (active); in assay [2], 17.5%; in assay [3], 2.22% (active); in assay [4] it was 12.3%; in assay [5], 7.63% (active); in assay [6] it was 0.114% (active). Also, the growth in assay [7] is -28.6% (active); in assay [8] it was 12.9%.

Consider `C/C(=C(/c1ccc(Cl)cc1)c1ccc(OCCN2CCCC2)cc1)c1ccccc1`, for which the growth in assay [1] was 72.4%; in assay [2] it was 73.4%; in assay [3], 55.1%; in assay [4], 51.4%; in assay [5], 33.8%; in assay [6], 47.4%. Moreover, the growth in assay [7] was 84.7%; in assay [8], 25.6%.

For `COc1cc(NCCN(CC(C)C)CC(C)C)c2ncc(C)cc2c1`, the growth in assay [1] is 20.3%; in assay [2] it was 88.7%; in assay [3], -76.4% (active); in assay [4] it was 68.1%; in assay [5] it was 2.66% (active); in assay [6], 31.8%. In addition, the figures for the growth in assay [7] and in assay [8] were 85.6% and 68.6%, respectively.

As to `Cc1ccc(NC(=O)c2ccc(CN3CCN(C)CC3)cc2)cc1Nc1nc(-c2cccnc2)cs1`, the growth is -9.37% (active) in assay [1]; 41.2% in assay [2]; 45.4% in assay [3]; 42.1% in assay [4]; 28.5% in assay [5]; 18.1% in assay [6]. The growth was 68.3% in assay [7] and 51.7% in assay [8].

As for `COc1cnc2c(c1)C(=O)c1c-2n(CCCN2CCC(N)CC2)c(=O)c2cc([N+](=O)[O-])ccc12`, the growth was 46.6% in assay [1]; 76.7% in assay [2]; 85.9% in assay [3]; 37.2% in assay [4]; 25.3% in assay [5]; 36.4% in assay [6]. The growth in assay [7] is 69.3%; in assay [8] it was 44.6%.

On to `C=C1[C@@H](O)C[C@H]2C(C)(C)C[C@H](Cl)C[C@]2(C)[C@H]1C[C@H](O)[C@H]1CC(=O)NC1=O`, for which the growth is -20.3% (active) in assay [1]; -24.1% (active) in assay [2]; -44.6% (active) in assay [3]; -1.83% (active) in assay [4]; -18.8% (active) in assay [5]; -28.8% (active) in assay [6]. Moreover, the values for the growth in assay [7] and in assay [8] were -44.9% (active) and -18% (active), respectively.

Consider `COc1ccc(C(=O)N2c3ccccc3Sc3ccccc32)c(F)c1`, for which the growth was 40.2% in assay [1]; 22.7% in assay [2]; -37.6% (active) in assay [3]; 15% in assay [4]; 24.2% in assay [5]; 20.1% in assay [6]. Besides, the growth in assay [7] was 30.3%; in assay [8], 22.7%.

As for `Nc1ncnc2c1ccn2-c1cccc(NC(=O)c2ccc(N3CCOCC3)c(C(F)(F)F)c2)c1`, the growth in assay [1] was 32.2%; in assay [2] it was 57.5%; in assay [3] it was 53.7%; in assay [4] it was 66.5%; in assay [5], 67.1%; in assay [6] it was 24.9%. Besides, the growth in assay [7] was 62.6%; in assay [8], 31%.

As to `COc1cnc2c(c1)C(=O)c1c-2n(CCCN2CCOCC2)c(=O)c2cc(Cl)ccc12`, the growth was 10% in assay [1]; 43.6% in assay [2]; 47.5% in assay [3]; 21.3% in assay [4]; 10.4% in assay [5]; 8.51% (active) in assay [6]. Further, the results for the growth in assay [7] and in assay [8] were 53.6% and 32.7%, respectively.

For `CCC1(/C=N/NC(N)=S)NC(=O)NC1=O` (configuration not stated), the growth in assay [1] is 104%; in assay [2], 103%; in assay [3] it was 105%; in assay [4], 114%; in assay [5], 97.7%; in assay [6], 101%. Further, the growth is 115% in assay [7] and 113% in assay [8].

As for `C[C@@H](Oc1cc(-c2cnn(C3CCNCC3)c2)cnc1N)c1c(Cl)ccc(F)c1Cl`, the growth in assay [1] is -65.8% (active); in assay [2], -42.3% (active); in assay [3] it was -90.6% (active); in assay [4], -59.9% (active); in assay [5], -66.1% (active); in assay [6], -73.1% (active). Moreover, the growth is -73.2% (active) in assay [7] and -61.2% (active) in assay [8].

Consider `CCN(CC)C(=O)C[N+](C)(C)CCOC(c1ccccc1)c1ccccc1`, for which the growth is 105% in assay [1]; 99.3% in assay [2]; 93.2% in assay [3]; 111% in assay [4]; 93.4% in assay [5]; 99.4% in assay [6]. Also, the growth in assay [7] was 93%; in assay [8], 102%.

In the case of `CC(=O)Oc1ccccc1C(=O)N=C1[Se]CCN1C(=O)c1ccccc1OC(C)=O`, the growth is -15.2% (active) in assay [1]; -94.3% (active) in assay [2]; -57.2% (active) in assay [3]; -26.7% (active) in assay [4]; 5.48% (active) in assay [5]; -44% (active) in assay [6]. Besides, the growth in assay [7] was -4.02% (active); in assay [8], -12.6% (active).

Regarding `O=C(NOCCO)c1cc(CN2OCCCC2=O)c(F)c(F)c1Nc1ccc(I)cc1F`, the growth in assay [1] is 67.6%; in assay [2] it was 80.5%; in assay [3], 36.9%; in assay [4] it was 24.1%; in assay [5] it was 88.7%; in assay [6] it was 13.9%. In addition, the values for the growth in assay [7] and in assay [8] were -18.6% (active) and 26.6%, respectively.

Regarding `CN(N)c1nc2sc3c(c2c(=O)[nH]1)CCCC3`, the growth was 76.6% in assay [1]; 91.2% in assay [2]; 97.1% in assay [3]; 101% in assay [4]; 83.4% in assay [5]; 94.9% in assay [6]. The growth is 96% in assay [7] and 95.7% in assay [8].

As for `Cn1ccnc1C(=O)/C=C/c1ccc(CC(=O)Nc2ccc(C(F)(F)F)cc2)cc1`, the growth in assay [1] was 3.52% (active); in assay [2] it was 3.71% (active); in assay [3], 30.6%; in assay [4], 7.25% (active); in assay [5], 8.41% (active); in assay [6] it was 6.67% (active). Also, the figures for the growth in assay [7] and in assay [8] were 0.221% (active) and 4.24% (active), respectively.

In the case of `COc1cc2c3c(c1)nc(C)n3CCC2`, the growth in assay [1] was 95.8%; in assay [2], 94.2%; in assay [3], 100%; in assay [4], 107%; in assay [5], 99.5%; in assay [6], 92.8%. Further, the results for the growth in assay [7] and in assay [8] were 99.8% and 108%, respectively.

Turning to `c1cc(OCCN2CCCCC2)cc(-c2n[nH]c3ccc(-c4ncn[nH]4)cc23)c1`, the growth in assay [1] is 68.3%; in assay [2], 70.3%; in assay [3], 42.1%; in assay [4], 35.6%; in assay [5], 57.9%; in assay [6] it was 28.7%. Also, the growth in assay [7] was 66.7%; in assay [8], 39.6%.

As to `CC(C)[C@@H]1CC[C@@H]2[C@@H]1[C@H](OC(=O)/C=C/c1ccccc1)[C@]1(C(C)C)C[C@@H](OC(=O)CO)[C@@]2(C)O1`, the growth was 52.2% in assay [1]; 20.5% in assay [2]; 101% in assay [3]; 99.4% in assay [4]; 71.7% in assay [5]; 65.2% in assay [6]. Also, the growth in assay [7] is 79.9%; in assay [8], 82.6%.

For the compound `COc1cc2c(c(OC)c1)C1c3ccccc3NC(=O)N1CC2` (configuration not stated), the growth was 44% in assay [1]; 50.3% in assay [2]; -48.8% (active) in assay [3]; 20.5% in assay [4]; 18.1% in assay [5]; 30.6% in assay [6]. Moreover, the growth in assay [7] is 53.4%; in assay [8], 26.2%.

For `C[C@]12O[C@H](C[C@]1(O)CO)n1c3ccccc3c3c4c(c5c6ccccc6n2c5c31)CNC4=O`, the growth in assay [1] was -24.4% (active); in assay [2], -68.5% (active); in assay [3] it was -80.1% (active); in assay [4], 3.8% (active); in assay [5] it was -55.2% (active); in assay [6], 0.7% (active). In addition, the growth is -49.6% (active) in assay [7] and -18.5% (active) in assay [8].
